# Rows were chosen to be rich in hits. Some 21% of all compounds tested hit in one or more screens of this group.
# Pf growth 96h: inhibits malaria parasite growth, 96 h; Potency, µM (series often up to 28.7 µM), for inactives: at the top dose activity change, negative = inhibition, actives largely listed as inhibitors; AID 504834; P. falciparum luciferase reporter growth, 96 h; hit rate 6.9% among 320,000; further: potency means the concentration at half of the fitted maximal effect; on the % scale 0 is the no-effect control and ±100 the full control effect
#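 Parasite growth measured via integrated firefly luciferase reporter in P. falciparum. Infected erythrocytes at 2% hematocrit, 0.05% parasitemia final were treated 96 hours at 37 C under 5% CO2, and luminescence was read.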
# Shiga inhibitor: blocks Shiga toxin action in Vero cells | Vero cells, Shiga toxin protein synthesis inhibition reporter | inhibition, % at 38.7 µM | hit rate 9.2% among 290,000; in the data active means inhibition mostly above about 28%, no sharp cut-off; inactive means mostly below about 43%; further: 0% is about no effect
# Pf growth 48h: inhibits P. falciparum growth in the first generation, 48 h; P. falciparum luciferase growth in erythrocytes, 48 h; Potency, µM (highest dose often 28.7 µM), inactives show top-dose activity change, negative = inhibition, actives largely listed as inhibitors; hit rate 5.9% among 310,000; further: potency means the concentration at half of the fitted maximal effect; on the % scale 0 is the no-effect control and ±100 the full control effect
#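 Luciferase-expressing parasites in RBCs, 2% Hct / 0.1% parasitemia final; RPMI 1640 + 0.5% Albumax; 37 C, 5% CO2, one generation; luminescence read-out, lower signal = inhibition.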
# Cycloheximide cs: affects cycloheximide protein synthesis inhibition readout, counter-screen; cell reporter, cycloheximide protein synthesis inhibition counterscreen; max response, %; hit rate 12% among 300,000; AID 2314; in the data active means max response mostly above about 13%, no sharp cut-off; inactive means mostly below about 14%; further: read at 38.3 µM for the half of the compounds with a filed dose; 0% is about no effect
# * = called active by the depositor; i = inactive; ? = inconclusive; . = no result given; [ ] = another dose, or the depositor's remark. Unless noted, the call rests on the fitted dose curve; in most records, active means well fitted inhibition curve with a large enough effect; inconclusive means small, poorly fitted or top-dose-only effect, or another doubt; inactive means no such curve, though single readings can be large or run the other way.
SMILES,Pf growth 96h,Shiga inhibitor,Pf growth 48h,Cycloheximide cs
CC(C)(CNC(=O)Cc1ccc(Br)cc1)N1CCOCC1,22.3%,5.9,31.0%,-3.6
Cc1ccn2c(CN3CCOCC3)c(-c3ccccc3)nc2c1,115.1%,47.7*,102.8%,28.0*
CCN(CC(=O)Nc1ccccc1C(F)(F)F)C(=O)CN1C(=O)NC2(CCCC2)C1=O,13.9%,.,-9.1%,.
COc1ccc(NC(=O)c2ccccc2NC(=O)c2ccccc2)cc1,13.1%,-3.8,.,13.1
COc1ccc(OC)c(NC2=NC3(CCCCC3)N=C(N)N2)c1,-17.3%,-3.2,?,-3.0
COC(=O)c1[nH]c2cc(OC)ccc2c1NC(=O)c1c(F)cccc1F,?,6.8,-10.0%,-0.1
CC(C)(C)C1CCC(=NOC(=O)c2ccc(F)cc2)CC1 (stereo not given),10.4µM*,15.2,?,10.6
CC(C)(C)c1ccc(S(=O)(=O)N2CCC(c3nc4ccc(Cl)cc4[nH]3)CC2)cc1,-3.8%,8.0,11.7µM*,7.5
CCN1CCN(C(=O)CCc2nnc3ccc(N4CCC5(CC4)OCCO5)nn23)CC1,?,3.6,17.6%,0.6
Cc1ccc(NC(=O)CN(C)C(=O)c2cccnc2Nc2cccc(C(F)(F)F)c2)cc1,9.28µM*,16.7,?,-1.8
COc1ccc2c(-c3ccccc3)cc(SC(C)C(N)=O)nc2c1 (stereo not given),?,-8.7,10.4µM*,-1.5
Cc1cc(NC(=O)c2cccc([N+](=O)[O-])c2)no1,16.3%,29.2,12.7%,-2.1
Cc1cc(N2CCN(C(=O)Nc3ccc(F)cc3F)CC2)c2ccccc2n1,14.7µM*,21.7,10.4µM*,3.8
Cc1ccc(C(=O)NC2CCS(=O)(=O)C2)cc1S(=O)(=O)N1CCCCCC1 (stereo not given),-6.9%,-1.2,?,-5.1
O=S(=O)(/N=C(/Nc1ccccn1)c1ccccc1)c1ccc(F)cc1,16.7%,22.1*,47.9%,12.3
Fc1ccc(Sc2ccccc2CNC2=NCCN2)cc1,2.08µM*,-1.1,5.86µM*,-1.8
Nc1nc(NC(=O)c2ccc(Cl)cc2)nn1-c1ccccc1,252.7%,32.9,41.6%,17.3*
O=c1c2cn[nH]c2nc(SCc2ccccc2F)n1-c1ccc(Br)cc1,37.6%,-10.2,?,-2.6
CCOc1ccc(S(=O)(=O)Nc2cc(SCC(=O)O)c(O)c3ccccc23)cc1,1.85µM*,6.1,10.4µM*,14.6
Cc1ccc(/C=N/NC(=O)c2ccco2)cc1,244.7%,37.2*,149.6%,45.3*
CCc1ccc(-c2cc(C)no2)cc1S(=O)(=O)NCCCN1CCN(c2ccccc2)CC1,?,7.5,13.1µM*,7.1
Cc1nc(-c2ccc(NC(=O)C3CCCCC3)cc2)cs1,.,136.8*,90.7%,42.9*
COc1ccc2nc(SCC(=O)NC(C)C)[nH]c2c1,0.0%,-4.3,0.0%,6.6
S=c1nc(-c2ccccc2)[nH]c2ccccc12,?,-10.9,-12.1%,14.7
CCc1ccc(-c2csc(NC(=O)C3=COCCO3)n2)cc1,305.8%,.,223.2%,.
SMILES,Pf growth 96h,Shiga inhibitor,Pf growth 48h,Cycloheximide cs
C/C(=N\NC(=O)c1ccccc1O)c1c(O)cc(C)oc1=O,?,27.5,52.0%,28.2*
Cc1cccc(C)c1NC(=O)CNCC(=O)N(C)C,-6.1%,-11.6,82.4%,0.1
CC(C)Nc1nc(-c2ccncc2)nc(-c2ccccc2)c1C#N,?,2.3,?,-2.0
COc1ccc(CN(C(=O)Cn2nnc(-c3ccc(C)o3)n2)C(C(=O)NCC2CCCO2)c2ccco2)cc1 (stereo not given),25.1%,0.5,-3.2%,16.7*
COc1cccc(-c2nc(CS(=O)CC(=O)NCCc3ccccc3)c(C)o2)c1 (stereo not given),-11.3%,10.7,5.0%,13.2
COc1ccc(N(Cc2ccccc2)N=O)cc1,-11.9%,.,0.0%,17.7*
Cc1ccc(-c2nnn(CC(=O)N(CC(=O)NC3CCCC3)c3ccc(F)c(Cl)c3)n2)o1,13.1µM*,-8.7,9.28µM*,-1.2
Cc1ccc(C(=O)N2CCN(CCNC(=O)C(=O)NCc3ccc(Cl)cc3)CC2)cc1,?,-3.5,-8.3%,-5.8
Cc1cccc2nc(CSc3nc4[nH]ncc4c(=O)n3-c3ccccc3Cl)cc(=O)n12,9.28µM*,46.5,9.28µM*,13.8*
O=C(Nc1ccc2nc(-c3ccccc3)oc2c1)c1ccco1,-9.1%,47.1*,?,29.0*
Cc1cc(/C=N/NC(=O)c2nn(C)cc2Cl)c(C)n1-c1cccc(Br)c1,?,20.5,?,17.5*
CC(=O)Nc1cccc(-n2nnc(SCC(=O)N(C)c3ccccc3)n2)c1,16.4%,-1.2,35.2%,-2.0
Cc1ccccc1OCC(=O)NNC(=O)c1cc(S(=O)(=O)N2CCOCC2)ccc1N1CCCC1,18.6%,.,?,.
COc1cc2ncc(C(=O)c3ccccc3)c(N3CCN(Cc4ccccc4)CC3)c2cc1OC,?,15.4,4.65µM*,1.4
S=c1sc2c(N3CCOCC3)ncnc2n1-c1ccccc1,14.7µM*,35.6,.,19.3
COc1cccc(NC(=O)c2cnn(-c3ccccc3)c2C)c1,234.1%,53.3*,119.0%,32.1*
Oc1ccc(NCc2cccc(OCc3ccccc3)c2)cc1,-25.9%[5.75 µM],46.7,-5.4%,21.6*
CCN1CCN(C(=O)C(C)Nc2cc(Cl)c(OC)cc2OC)CC1 (stereo not given),11.1%,15.4,-19.2%,-1.7
FC(F)(F)c1ccccc1CNCc1ccc2c(c1)OCO2,352.9%,-3.4,0.6%,1.1
Cc1[nH]c2ccccc2c1/C=N/NC(=O)c1ccc(N)cc1,21.6%,6.0,32.9%,20.0
O=C(CN1CCOCC1)Nc1ccc2c(c1)OCCO2,42.9%,49.9*,66.1%,16.1*
C=C(C)CNC(=S)N/N=C(\C)c1ccc(OC)cc1,-32.3%,8.7,13.1µM*,5.7
COc1ccccc1-c1nnc2sc(COc3ccc(Cl)cc3Cl)nn12,10.4µM*,-22.1,?,-2.1
CCCC(=O)N(Cc1cc(=O)[nH]c2ccccc12)c1cccc(C)c1,8.28µM*,-2.0,11.7µM*,-0.7
CCC(=O)Nc1nnc(S(=O)(=O)N(C)c2ccccc2)s1,?,42.0,25.0%,-0.8
SMILES,Pf growth 96h,Shiga inhibitor,Pf growth 48h,Cycloheximide cs
CCOC(=O)c1cn[nH]c1NC(=S)Nc1ccc(OC)cc1,i,1.4,111.4%,17.2
COCCN(CC1CCCN(C2Cc3ccccc3C2)C1)C(=O)CCC(N)=O (stereo not given),139.0%,23.6,?,-4.1
COC(=O)[C@@H]1CC[C@H](C)[C@@H](c2ccc(C)cc2)N1C(=O)c1ccc(/C=N/O[C@@H](C)c2cn([C@H](CO)Cc3ccccc3)nn2)cc1,4.65µM*,-7.3,3.7µM*,-1.7
NC(CO)(CO)CO,-20.2%,12.1,5.7%,-6.7
CC1(N(O)C=C2C=CC(=O)C=C2)CCCCC1=O (stereo not given),?,1.7,9.4%,-0.6
O=C(c1cccs1)n1nc(-c2ccccc2)nc1NCc1ccc(F)cc1,?,-16.4,.,-0.8
Cc1ccc(C(=O)O/N=C(\N)c2ccc(Br)cc2)cc1,13.3%,60.2*,.,32.8*

# Assay outcomes from PubChem BioAssay.
